# Several values for one entry are separate records, joined by “and”; a condition that tells them apart may be missing. Equal entries are not always repeated. Values without a mark were called inactive. Inconclusive results are not listed. Entries that show only a call come without a potency. Activity calls are given as the source filed them. Unless noted, the call rests on the fitted dose curve; in most records, active means well fitted curve in the direction sought with a large enough effect; inconclusive means small, poorly fitted or top-dose-only effect, or another doubt; inactive means no such curve, though single readings can be large; an effect the other way counts as inactive or inconclusive.
# Tests used:
# CASKI = assay: Primary qHTS to identify gynecologic anti-cancer compounds using libraries of approved drugs and bioactive compounds (AID 1345084); conditions: Gynecologic cancer cell panel viability, ATPlite luminescence, 48 h; series mostly up to 57.5 µM; further: nearly all actives have a fitted effect of over 55% in size; further: potency means the concentration at half of the fitted maximal effect
# How it was run: (§1)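 Measured: luminescence after ATPlite addition (15 min, RT). Exposure: 48 h, 37 C, 5% CO2.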
# Es-2 = assay: as above; conditions: Gynecologic cancer cell panel viability, ATPlite luminescence, 48 h; series mostly up to 57.5 µM
# How it was run: as §1
# HeLa = assay: as above; conditions: Gynecologic cancer cell panel viability, ATPlite luminescence, 48 h; series mostly up to 57.5 µM
# How it was run: as §1
# Hek293T = assay: as above; conditions: Gynecologic cancer cell panel viability, ATPlite luminescence, 48 h, control line for the selectivity index; series mostly up to 57.5 µM
# How it was run: as §1
# JEG-3 = assay: as above; conditions: Gynecologic cancer cell panel viability, ATPlite luminescence, 48 h; series mostly up to 57.5 µM
# How it was run: as §1
# OV90 = assay: as above; conditions: Gynecologic cancer cell panel viability, ATPlite luminescence, 48 h; series mostly up to 57.5 µM
# How it was run: as §1
# PA-1 = assay: as above; conditions: Gynecologic cancer cell panel viability, ATPlite luminescence, 48 h; series mostly up to 57.5 µM
# How it was run: as §1
# SKOV3 = assay: as above; conditions: Gynecologic cancer cell panel viability, ATPlite luminescence, 48 h; series mostly up to 57.5 µM
# How it was run: as §1
# Tov-21-G = assay: as above; conditions: Gynecologic cancer cell panel viability, ATPlite luminescence, 48 h; series mostly up to 57.5 µM
# How it was run: as §1
# Tov112D = assay: as above; conditions: Gynecologic cancer cell panel viability, ATPlite luminescence, 48 h; series mostly up to 57.5 µM
# How it was run: as §1
# [1] = Drug repurposing screens with cells derived from glioblastoma tumor samples (AID 1345199); conditions: GBM patient neurospheres viability, ATP luminescence, 48 h; further: nearly all actives have a fitted effect of over 40% in size; further: potency means the concentration at half of the fitted maximal effect
# How it was run: (§2)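 Primary testing used CD133+ neurospheres from four GBM patients, seven concentrations, 48 h exposure and ATP-based viability; confirmation added three slower-growing patient lines.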
# astro = assay: as above; conditions: viability, ATP luminescence, 48 h; series mostly up to 45.9 µM
# How it was run: as §2
# [2] = qHTS assay to identify inhibitors of the type 1 interferon - major histocompatibility complex class I in skeletal muscle: Counter screen cell viability and HiBit confirmation (AID 1347412); conditions: iHSKM muscle cells + IFN-b, HiBiT or CellTiter-Glo, 24 h; further: nearly all actives have a fitted effect of over 60% in size; further: potency means the concentration at half of the fitted maximal effect
# How it was run: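 HLA-B*08:01–HiBiT knock-in immortalized human myoblasts (C25cl48) stimulated with 4.0 ng/ml human IFN-beta and dosed with compound in a 12-point 1:3 titration (top final 46 uM). After 24 hrs at 37 C, HiBiT lytic luminescence or CellTiter Glo ATP read out.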
# [3] = molecular target: Nuclear receptor subfamily 1 group I member 2 (Rattus norvegicus) (UniProt Q9R1A7); assay: qHTS assay for small molecule activators of the rat pregnane X receptor (rPXR) signaling pathway (AID 651751; call rule not given here); conditions: rPXR reporter cells, luciferase (One-Glo), 24 h
# [4] = qHTS assay for small molecule activators of the human pregnane X receptor (PXR) signaling pathway (AID 720659; call rule not given here)
# [5] = at 45.9 µM (top of the series), tumour line B
# [6] = at 45.9 µM (top of the series), tumour line D
# [7] = at 46.1 µM (top of the series), tumour line C
# [8] = at 46 µM (top of the series), tumour line A
# Chain of Nuclear receptor subfamily 1 group I member 2 (Rattus norvegicus) (Q9R1A7 whole entry, looked up): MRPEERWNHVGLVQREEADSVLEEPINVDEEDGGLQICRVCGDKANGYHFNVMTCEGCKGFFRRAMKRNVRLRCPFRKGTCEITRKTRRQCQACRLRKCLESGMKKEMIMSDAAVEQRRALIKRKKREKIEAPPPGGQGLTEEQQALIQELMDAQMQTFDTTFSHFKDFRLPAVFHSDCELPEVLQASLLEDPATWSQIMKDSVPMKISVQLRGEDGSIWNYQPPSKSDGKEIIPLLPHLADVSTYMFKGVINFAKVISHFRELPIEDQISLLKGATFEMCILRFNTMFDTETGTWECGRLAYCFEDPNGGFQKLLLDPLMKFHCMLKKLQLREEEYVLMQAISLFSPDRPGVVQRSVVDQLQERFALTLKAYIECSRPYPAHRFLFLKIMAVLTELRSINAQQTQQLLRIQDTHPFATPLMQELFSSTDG
smiles,measurement,setting,value
CCCCC1C(=O)N(c2ccccc2)N(c2ccccc2)C1=O,Potency,CASKI,inactive
same,Potency,Es-2,inactive
same,Potency,HeLa,inactive
same,Potency,Hek293T,inactive
same,Potency,JEG-3,inactive
same,Potency,OV90,inactive
same,Potency,PA-1,inactive
same,Potency,SKOV3,inactive
same,Potency,Tov-21-G,inactive
same,Potency,Tov112D,inactive
same,"activity, negative = cell killing",[1]; [5],-14.3% and -18.7%
same,"activity, negative = cell killing",[1]; [6],-13.1% and -6.92%
same,"activity, negative = cell killing",[1]; [7],4.16% and -25.1%
same,Potency,astro,inactive
COc1ccc2cc(-c3nc(-c4ccc(S(C)=O)cc4)[nH]c3-c3ccncc3)ccc2c1 (centres undefined),Potency,CASKI,inactive
same,Potency,Es-2,inactive
same,Potency,HeLa,inactive
same,Potency,Hek293T,inactive
same,Potency,JEG-3,inactive
same,Potency,OV90,inactive
same,Potency,PA-1,inactive
same,Potency,Tov-21-G,inactive
same,Potency,Tov112D,inactive
CCN(CC)CCNC(=O)c1ccc(N)cc1,Potency,CASKI,inactive
same,Potency,Es-2,inactive
same,Potency,HeLa,inactive
same,Potency,Hek293T,inactive
same,Potency,JEG-3,inactive
same,Potency,OV90,inactive
same,Potency,PA-1,inactive
same,Potency,SKOV3,inactive
same,Potency,Tov-21-G,inactive
same,Potency,Tov112D,inactive
same,"activity, negative = cell killing",[1]; [5],-3.23%
same,"activity, negative = cell killing",[1]; [7],15.6%
same,Potency,astro,inactive
CCS(=O)(=O)N1CC(CC#N)(n2cc(-c3ncnc4[nH]ccc34)cn2)C1,Potency,CASKI,inactive
same,Potency,Es-2,inactive
same,Potency,HeLa,inactive
same,Potency,Hek293T,inactive
same,Potency,JEG-3,inactive
same,Potency,OV90,inactive
same,Potency,PA-1,inactive
same,Potency,Tov112D,inactive
same,"activity change, negative = inhibition","[2]; Viability, at 45.9 µM (top of the series)",-4.12%
O=c1[nH]cnc2c1ncn2[C@H]1CC[C@@H](CO)O1,Potency,CASKI,inactive
same,Potency,Es-2,inactive
same,Potency,HeLa,inactive
same,Potency,Hek293T,inactive
same,Potency,JEG-3,inactive
same,Potency,OV90,inactive
same,Potency,PA-1,inactive
same,Potency,SKOV3,inactive
same,Potency,Tov-21-G,inactive
same,Potency,Tov112D,inactive
same,"activity, negative = cell killing",[1]; [5],-2.39%
same,"activity, negative = cell killing",[1]; [6],8.81%
same,"activity, negative = cell killing",[1]; [8],-25.7%
same,"activity, negative = cell killing",[1]; [7],-15.1%
same,Potency,astro,inactive
same,max response,[3],-1.01% and 3.56%
same,outcome,[4],inactive
CC(C)(C)c1ccc(C(O)CCCN2CCC(C(O)(c3ccccc3)c3ccccc3)CC2)cc1 (centres undefined),Potency,CASKI,inactive
same,Potency,Es-2,inactive
same,Potency,HeLa,inactive
same,Potency,Hek293T,inactive
same,Potency,JEG-3,inactive
same,Potency,OV90,inactive
same,Potency,PA-1,inactive
same,Potency,SKOV3,inactive
same,Potency,Tov-21-G,inactive
same,Potency,Tov112D,inactive
same,"activity, negative = cell killing",[1]; [7],-2.38%
same,Potency,[1]; tumour line A,5.01 µM (active)
same,Potency,[1]; tumour line B,11.2 µM (active)
same,Potency,[1]; tumour line D,10 µM (active)
same,Potency,astro,35.5 µM (active) and 20 µM (active)
same,Potency,[2]; Viability,22.2 µM (active)
COc1ccc2c(Oc3ccc(NC(=O)c4c(C)n(CC(C)(C)O)n(-c5ccccc5)c4=O)cc3F)ccnc2c1,Potency,CASKI,inactive
same,Potency,Es-2,inactive
same,Potency,HeLa,inactive
same,Potency,Hek293T,inactive
same,Potency,JEG-3,inactive
same,Potency,OV90,inactive
same,Potency,PA-1,inactive
same,Potency,Tov-21-G,inactive
same,Potency,Tov112D,inactive
Clc1ccc(Cn2c(CN3CCCC3)nc3ccccc32)cc1,Potency,CASKI,inactive
same,Potency,Es-2,inactive
same,Potency,HeLa,inactive
same,Potency,Hek293T,inactive
same,Potency,JEG-3,inactive
same,Potency,OV90,inactive
same,Potency,PA-1,inactive
same,Potency,SKOV3,inactive
same,Potency,Tov-21-G,inactive
same,Potency,Tov112D,inactive
same,"activity, negative = cell killing","[1]; at 20 µM (top of the series), tumour line C",-7.94%
same,"activity, negative = cell killing","[1]; at 21.2 µM (top of the series), tumour line B",-28.4%
same,Potency,[1]; tumour line A,2.51 µM (active)
same,Potency,astro,inactive
CN(C)CCC(c1ccccc1)c1ccccn1 (centres undefined),Potency,CASKI,inactive
same,Potency,Es-2,inactive
same,Potency,HeLa,inactive
same,Potency,Hek293T,inactive
same,Potency,JEG-3,inactive
same,Potency,OV90,inactive
same,Potency,PA-1,inactive
same,Potency,SKOV3,inactive
same,Potency,Tov-21-G,inactive
same,Potency,Tov112D,inactive
same,"activity, negative = cell killing",[1]; [5],-6.99%
same,"activity, negative = cell killing",[1]; [6],-4.75%
same,"activity, negative = cell killing",[1]; [8],-22.4%
same,"activity, negative = cell killing",[1]; [7],-14.6%
same,Potency,astro,inactive
same,max response,[3],2.3%
same,outcome,[4],inactive
COC[C@@H](c1ccc(C(F)(F)F)cc1)N1CCN(C2(C)CCN(C(=O)c3c(C)ncnc3C)CC2)C[C@H]1C,Potency,CASKI,inactive
same,Potency,Es-2,inactive
same,Potency,HeLa,inactive
same,Potency,Hek293T,inactive
same,Potency,JEG-3,inactive
same,Potency,OV90,inactive
same,Potency,PA-1,inactive
same,Potency,Tov-21-G,inactive
same,Potency,Tov112D,inactive
O=C(Nc1ccccc1-c1cn2c(CN3CCNCC3)csc2n1)c1cnc2ccccc2n1,Potency,CASKI,inactive
same,Potency,Es-2,inactive
same,Potency,HeLa,inactive
same,Potency,Hek293T,inactive
same,Potency,JEG-3,inactive
same,Potency,OV90,inactive
same,Potency,PA-1,inactive
same,Potency,SKOV3,inactive
same,Potency,Tov-21-G,inactive
same,Potency,Tov112D,inactive
same,Potency,[2]; HiBiT,11.1 µM (active)
same,Potency,[2]; Viability,15.7 µM (active)
COc1ccc2c(Oc3ccc(NC(=O)c4c(C)n(CC(C)(C)O)n(-c5ccccc5)c4=O)nc3)ccnc2c1,Potency,CASKI,inactive
same,Potency,Es-2,inactive
same,Potency,HeLa,inactive
same,Potency,Hek293T,inactive
same,Potency,JEG-3,inactive
same,Potency,OV90,inactive
same,Potency,PA-1,31.6 µM (active)
same,Potency,Tov112D,inactive
COc1ccc(C2Sc3ccccc3N(CCN(C)C)C(=O)C2OC(C)=O)cc1 (centres undefined),Potency,CASKI,inactive
same,Potency,Es-2,inactive
same,Potency,HeLa,inactive
same,Potency,Hek293T,inactive
same,Potency,JEG-3,inactive
same,Potency,OV90,inactive
same,Potency,PA-1,inactive
same,Potency,Tov-21-G,inactive
same,Potency,Tov112D,inactive
CC(=O)N[C@@H](CS)C(=O)O,Potency,CASKI,inactive
same,Potency,Es-2,inactive
same,Potency,HeLa,inactive
same,Potency,Hek293T,inactive
same,Potency,JEG-3,inactive
same,Potency,OV90,inactive
same,Potency,PA-1,inactive
same,Potency,SKOV3,inactive
same,Potency,Tov-21-G,inactive
same,Potency,Tov112D,inactive
same,"activity, negative = cell killing",[1]; [5],-7.88%
same,"activity, negative = cell killing",[1]; [6],-1.21%
same,"activity, negative = cell killing",[1]; [8],-28.2%
same,"activity, negative = cell killing",[1]; [7],-14.2%
same,Potency,astro,inactive
same,outcome,[4],inactive
CC/C(=C(\c1ccccc1)c1ccc(OCCN(C)C)cc1)c1ccccc1,Potency,CASKI,inactive
same,Potency,Es-2,inactive
same,Potency,HeLa,inactive
same,Potency,Hek293T,inactive
same,Potency,JEG-3,inactive
same,Potency,Tov-21-G,inactive
same,Potency,Tov112D,inactive
same,Potency,astro,25.1 µM (active)
O=C(O)CCc1nc(-c2ccccc2)c(-c2ccccc2)o1,Potency,CASKI,inactive
same,Potency,Es-2,inactive
same,Potency,HeLa,inactive
same,Potency,Hek293T,inactive
same,Potency,JEG-3,inactive
same,Potency,OV90,inactive
same,Potency,PA-1,inactive
same,Potency,SKOV3,inactive
same,Potency,Tov-21-G,inactive
same,Potency,Tov112D,inactive
same,"activity, negative = cell killing",[1]; [5],-13%
same,"activity, negative = cell killing",[1]; [6],3.1%
same,"activity, negative = cell killing",[1]; [7],-11.6%
same,Potency,astro,inactive

# Reference: PubChem BioAssay (NCATS)
